The panel holds about 79,000 compounds, 15% with a hit somewhere; the sample as a whole holds those more often. Unmarked numbers belong to inactive results. The source made the active and inactive calls. Cut-off read from the data, not from the text of the source: active = growth inhibition above about 70%; inactive = the rest.
Experiments:
[1] = NCI Yeast Anticancer Drug Screen. Data for the rad50 strain (AID 155);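 note: 0% = growth of vehicle-only cultures of the same strain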; conditions: S. cerevisiae rad50 strain growth inhibition, stronger effect = higher value
How it was run: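 Inhibition values express reduced yeast growth in compound-treated cultures relative to vehicle-treated controls.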

[2] = NCI Yeast Anticancer Drug Screen. Data for the mec2-1 strain (AID 157); conditions: S. cerevisiae mec2-1 strain, stronger effect = higher value
How it was run: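 Growth inhibition is read against vehicle-treated controls after compound exposure of the mec2-1 yeast strain, which is defective in DNA damage repair or cell cycle control.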

[3] = NCI Yeast Anticancer Drug Screen. Data for the sgs1 mgt1 strain (AID 161);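 note: 0% = growth of cultures given vehicle only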; conditions: S. cerevisiae sgs1 mgt1 strain, stronger effect = higher value
How it was run: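 Yeast cells carrying a defined DNA-repair defect were exposed to test compounds. Growth inhibition was measured relative to vehicle-treated controls.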

[4] = NCI Yeast Anticancer Drug Screen. Data for the cln2 rad14 strain (AID 165);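 note: 0% = growth equal to vehicle treated cultures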; conditions: S. cerevisiae cln2 rad14 strain, stronger effect = higher value
How it was run: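 Growth inhibition, relative to vehicle-treated controls, is the read-out. The test organism is a yeast strain with defined genetic alterations, cln2 rad14.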

[5] = NCI Yeast Anticancer Drug Screen. Data for the bub3 strain (AID 167); conditions: S. cerevisiae bub3 mutant strain, stronger effect = higher value
How it was run: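 Steps: expose the mutant yeast strain to compound; grow alongside vehicle-treated cultures; measure growth; express inhibition against the vehicle cultures.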

[6] = NCI Yeast Anticancer Drug Screen. Data for the mlh1 rad18 strain (AID 175); conditions: S. cerevisiae mlh1 rad18 strain growth inhibition, stronger effect = higher value
How it was run: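 Cells of a genetically altered yeast strain, deficient in DNA damage repair, were treated with compound. Their growth was then compared with that of vehicle-treated cultures to give inhibition.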

[7] = at 5.0 µM (retest, dose inferred, filed as 0.5)
[8] = at 50.0 µM (retest, dose inferred, filed as 5.0)

Compound | growth inhibition [1, 7] | growth inhibition [1, 8] | growth inhibition ([1]; at 50.0 µM) | growth inhibition [2, 7] | growth inhibition [2, 8] | growth inhibition ([2]; at 50.0 µM) | growth inhibition [3, 7] | growth inhibition [3, 8] | growth inhibition ([3]; at 50.0 µM) | growth inhibition [4, 7] | growth inhibition [4, 8] | growth inhibition ([4]; at 50.0 µM) | growth inhibition [5, 7] | growth inhibition [5, 8] | growth inhibition ([5]; at 50.0 µM) | growth inhibition [6, 7] | growth inhibition [6, 8] | growth inhibition ([6]; at 50.0 µM)
CC(C)(C)C1CCC(SCCO)CC1 (stereo not given) | -22% | 98% (active) | 97.5% (active) | -2% | 95% (active) | 91.9% (active) | -3% | 98% (active) | 97.7% (active) | -9% | 97% (active) | 90% (active) | -8% | 98% (active) | 95% (active) | 14% | 99% (active) | 95.4% (active)
CC1(C)COC(C)(C(=O)O)OC1 | 2% | -5% | 51.6% | -2% | -1% | -3.35% | 4% | 2% | -5.8% | 0% | -6% | -50.7% | -4% | 0% | -1.8% | 6% | -1% | -8%
[N-]=[N+]=NC1=C(C(=O)c2ccccc2)C(=O)c2cccc3cccc1c23 | 13% | 18% | 32.7% | 6% | 27% | 20.4% | 18% | 30% | 37% | 6% | 17% | 35.2% | 8% | 40% | 25.4% | 4% | 29% | 70% (active)
Cn1cc(NC(=O)c2cc(NC(=O)CCCCCCC(=O)Nc3cc(C(=O)Nc4cc(C(=O)NCCC(=N)N)n(C)c4)n(C)c3)cn2C)cc1C(=O)NCCC(=N)N | 87% (active) | 98% (active) | 91.8% (active) | 89% (active) | 99% (active) | 93.8% (active) | 82% (active) | 99% (active) | 93% (active) | 44% | 95% (active) | 91.3% (active) | 92% (active) | 98% (active) | 92.2% (active) | 90% (active) | 98% (active) | 92.2% (active)
Cc1c(N)nc(C(CC(N)=O)NCC(N)C(N)=O)nc1C(=O)NC(C(=O)NC(C)C(O)C(C)C(=O)NC(C(=O)NCCc1nc(-c2nc(C(=O)NCCCNC(C)c3ccccc3)cs2)cs1)C(C)O)C(OC1OC(CO)C(O)C(O)C1OC1OC(CO)C(O)C(OC(N)=O)C1O)c1cnc[nH]1 (stereo not given) | 97% (active) | 98% (active) | 92.2% (active) | 97% (active) | 99% (active) | 93.5% (active) | 95% (active) | 98% (active) | 93.5% (active) | 85% (active) | 93% (active) | 90.4% (active) | 93% (active) | 98% (active) | 93.3% (active) | 98% (active) | 99% (active) | 92.2% (active)
O=[N+]([O-])c1c(Cl)ccc2nsnc12 | 24% | 97% (active) | 99.4% (active) | -27% | 97% (active) | 99.2% (active) | -14% | 98% (active) | 98.8% (active) | -56% | 84% (active) | 98.6% (active) | -49% | 96% (active) | 98.5% (active) | -50% | 97% (active) | 99% (active)
O=S1(=O)C=C(c2ccccc2)S(=O)(=O)C=C1c1ccccc1 | -1% | 85% (active) | 89% (active) | 3% | 76% (active) | 89.7% (active) | 0% | 63% | 95.2% (active) | 0% | 94% (active) | 57.9% | -5% | 81% (active) | 91.8% (active) | 0% | 85% (active) | 91.2% (active)
CCCCCCCCCCCCCCOCCS(=O)(=O)O | 18% | 83% (active) | 70.8% (active) | -9% | 69% | 52.4% | 16% | 80% (active) | 78.8% (active) | -12% | 61% | 38.4% | 6% | 85% (active) | 29.8% | 7% | 83% (active) | 79.4% (active)
Cc1cc(N=Nc2ccncc2C)ccc1N | -69% | 98% (active) | 92.5% (active) | -50% | 87% (active) | 52.5% | -34% | 98% (active) | 75.6% (active) | -45% | 92% (active) | 48.9% | -40% | 98% (active) | 89% (active) | -72% | 96% (active) | 66.7%
COC(OC)(c1ccccc1)C(Br)Br | -21% | 50% | 85.8% (active) | -18% | 86% (active) | 93.2% (active) | -24% | 45% | 89.3% (active) | -7% | 41% | 90.4% (active) | -25% | 89% (active) | 90% (active) | -12% | 59% | 84.8% (active)

Source: PubChem BioAssay (NCI)
